# Only some compounds are listed: those with a hit (about 19% of all), similar ones and a draw of the others.
# KB-V1 cytotox: kills drug-selected multidrug resistant KB-V1 cells; KB-V1 MDR cells viability, CellTiter-Glo, 72 h; Potency, µM (titrated, usually from 46.1 µM), actives largely listed as cytotoxic; actives 3.4% (n = 400,000); AID 1347076; also: nearly all actives have a fitted effect of over 60% in size
#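 In this primary screen, KB-V1 cells overexpressing P-gp are incubated with library compounds (lowest to highest concentration) for 72 h at 37 degrees C before a luminescent ATP viability read.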
# DT40 TDP1 no CPT: qHTS for Inhibitors of human tyrosyl-DNA phosphodiesterase 1 (TDP1): qHTS in cells in absence of CPT; DT40 Tdp1-/- hTDP1 cells, no CPT, ATP luminescence, 48 h; Potency, µM (doses to about 46.2 µM), without a hit: top-dose activity change, negative = growth inhibition, hits mostly inhibitors; actives 15% (n = 420,000); also: nearly all actives have a fitted effect of over 55% in size
#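 Camptothecin absent (DMSO only). Human TDP1-complemented DT40 knockout cells, 400 cells/well, 37 °C for minimum 48 hr; ATP measured via CellTiter-Glo, 30 min dark incubation, luminescence.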
# HT1080NT lethal: kills 2HG-producing HT-1080-NT fibrosarcoma cells; actives 1.6% (n = 360,000); HT-1080-NT fibrosarcoma viability, CellTiter-Glo ATP luminescence, 48 h; AID 686970; Potency, µM (series often up to 46.1 µM), inactives show at the highest dose activity, negative = less viability, usual class: cytotoxic;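 also: NT is the 2HG producing partner of a matched IDH1 knockdown line; 0% = DMSO-treated cells and -100% = media-only wells without cells; nearly all actives have a fitted effect of over 55% in size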
#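 Compounds were tested in concentration-response format on HT-1080-NT cells for 48 hours at 37 degrees C. Cell viability came from CellTiter-Glo luminescence; curves were classified by r2, response magnitude and activity.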
# DT40 TDP1 CPT: DT40-hTDP1 cell growth loss with CPT. actives 12% (n = 420,000). Potency, µM (top dose mostly 46.2 µM), for the others: at the highest dose activity change, negative = growth inhibition, hits mostly inhibitors. chicken DT40 Tdp1-/-;hTDP1 cells + 20 nM CPT, ATP luminescence, 48 h. AID 686979; also: nearly all actives have a fitted effect of over 55% in size
#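 Cell growth measured by CellTiter-Glo luminescence after a minimum 48 h, 37 C compound exposure with 20 nM CPT in Tdp1-knockout DT40 cells stably expressing hTDP1, seeded 400/well; qHTS titration format.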
# KB-3-1 cytotox: kills parental KB-3-1 adenocarcinoma cells; KB-3-1 viability, CellTiter-Glo ATP luminescence, 72 h; Potency, µM (titrated, usually from 46.1 µM), most hits filed as cytotoxic; actives 1.4% (n = 400,000); AID 1347075; also: nearly all actives have a fitted effect of over 60% in size
#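 Multi-concentration cytotoxicity screen in KB-3-1 cells grown in DMEM lacking phenol red with 10% FBS. After 72 h at 37 °C with compound, ATP-dependent luminescence was recorded.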
# HT1080 IDH1KD tx: HT-1080 IDH1 knockdown cell toxicity (counter line); HT-1080 IDH1 knockdown viability, ATP luminescence, 48 h; Potency, µM (series often up to 46.1 µM), for inactives: at the highest dose activity, negative = toxicity, actives largely listed as cytotoxic; actives 2% (n = 360,000); AID 686971;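 also: 0% = DMSO wells and -100% = cell-free medium wells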
#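 CellTiter-Glo luminescence after 48 h compound exposure at 37 degrees C of IDH1-knockdown HT-1080 cells in 5% FBS RPMI. %Activity scaled between DMSO wells and cell-free media wells, with curves fitted and assigned curve classes.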
# * = called active by the depositor; i = inactive; ? = inconclusive; / = not tested or not shown; [ ] = dose if it differs, or a comment. Calls follow the shape of the dose curve; as a rule, active = well fitted curve in the direction sought with a large enough effect; inconclusive = small, poorly fitted or top-dose-only effect, or another doubt; inactive = no such curve, though single readings can be large; an effect the other way counts as inactive or inconclusive. Unless noted, % is scaled to controls: 0 for no effect and ±100 for the full control effect; potency is read from the fitted curve at half-maximal effect.
SMILES,KB-V1 cytotox,DT40 TDP1 no CPT,HT1080NT lethal,DT40 TDP1 CPT,KB-3-1 cytotox,HT1080 IDH1KD tx
CCOc1ccc(NC(=O)C2C3c4ccccc4C(c4ccccc43)C2C(=O)O)cc1 (stereo unspecified),i,-19%,-2%,-14%,i,2%
O=C(NCCc1ccccc1)c1ccc2nccnc2c1,i,-23%,4%,?,i,8%
O=C1CC[C@@]2(O)[C@H]3Cc4ccc(O)c5c4[C@@]2(CCN3CC2CC2)[C@@H]1O5,/,-7%,/,12%,/,/
NCCc1cc(O)c(O)cc1O,i,3.7µM*,13%,5.2µM*,i,0%
CCCC1(CCO)C(=O)NC(=S)NC1=O,i,0%,0%,11%,?,-1%
CCC(=NCc1ccc2c(c1)OCO2)c1c(O)n(C)c(=O)n(C)c1=O,i,21µM*,-14%,?,15µM*,-19%
Cc1ccccc1C(=O)N1Cc2cnnn2-c2ccccc2C1C#N (stereo unspecified),i,-20%,11%,-9%,i,13%
C(#CCN1CCOCC1)COC/C=C/c1ccccc1,21µM*,-6%,-4%,3%,i,2%
O=C1NC(=O)N(CCC2=CCCCC2)C(=O)/C1=C\c1cccs1,i,?,0%,?,i,13%
C[C@]12CC[C@H]3[C@@H](CCC4=C(Cl)C(=O)CC[C@@]43C)[C@@H]1CC[C@@H]2O,/,?,/,-8%,/,/
C[C@H]1CNC(=O)c2c(C(=O)N3CCN(C(=O)OC(C)(C)C)CC3)ncn21,i,?,-8%,26µM*,i,-11%
CCOc1ccc(/C=C/C(=O)C(C(N)=O)=C2SCCS2)cc1,?,?,-5%,?,?,-1%
C[C@@H]1CN([C@H](C)CO)C(=O)CCCn2nncc2CO[C@@H]1CN(C)C(=O)Oc1ccc2ccccc2c1,i,8.2µM*,2%,8%,i,-2%
COC(=O)C(Cc1ccc(N(CCCl)CCCl)cc1)N=Cc1ccccc1O (stereo unspecified),i,0.082µM*,?,0.12µM*,?,26µM*
Fc1cccc(-c2ccc3c(c2)CNCc2cnnn2-3)c1,i,-9%,1%,-18%,i,-4%
CN[C@@H]1C[C@H](c2ccc(Cl)c(Cl)c2)c2ccccc21,/,9.4µM*,/,8.4µM*,/,/
c1ccc(-c2ccc(-c3n(-c4ccccn4)c4ccccc4[n+]3-c3ccccn3)cc2)cc1,?,8.2µM*,?,5.8µM*,i,?
Cc1cccc(N2CCN(C(=O)CCCCn3c(=O)[nH]c4ccsc4c3=O)CC2)c1C,i,18µM*,/,?,i,/
CC1CCCCC1NC(=O)CNC(=S)N1CC2CC(C1)c1cccc(=O)n1C2 (stereo unspecified),i,16%,2%,16%,i,20%
COc1ccc(-n2nc(C(=O)NCC(=O)N3CCC4(CC3)OCCO4)c3ccccc3c2=O)cc1Cl,i,?,7%,-11%,i,4%
COC(=O)Cn1cc(/C=C2\C(=O)NC(=O)N(c3ccc(OC)cc3)C2=O)c2ccccc21,i,2.3µM*,0%,?,i,-4%
O=c1[nH]c(Cl)ccc1CN1CCOCC1,?,6%,2%,-2%,i,20%
CN(N)N=Nc1nc2c([nH]1)c(=O)n(C)c(=O)n2C,i,-2%,14%,1%,i,14%
CCN1CCN(Cc2ccc(OC(F)(F)F)cc2)CC1,i,-8%,6%,-17%,i,1%
